From PubChem BioAssay
Bcl-2 Bim block: inhibitors of Bim-Bcl-2 interaction, human | P10415 | Bead-based flow cytometry, Bim peptide-Bcl-2 binding | inhibition, % at 10 µM | hit rate 0.06% among 190,000; in the data active = inhibition above about 40%
Bcl-W Bim block: human Bim-Bcl-W interaction inhibition; Q92843; hit rate 0.02% among 190,000; inhibition, % at 10 µM; bead-based flow cytometry, Bim peptide-Bcl-W binding;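 note: higher means less fluorescent Bim peptide bound to Bcl-W beads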
Target sequence (Q92843 whole entry, looked up): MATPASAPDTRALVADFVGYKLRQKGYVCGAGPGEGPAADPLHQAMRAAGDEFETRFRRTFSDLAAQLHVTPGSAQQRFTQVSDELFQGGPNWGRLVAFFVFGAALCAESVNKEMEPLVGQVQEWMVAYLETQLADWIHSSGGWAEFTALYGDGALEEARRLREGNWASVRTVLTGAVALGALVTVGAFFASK
Bcl-B Bim block: human Bim-Bcl-B interaction inhibition; Q9HD36; bead-based flow cytometry, Bim peptide-Bcl-B binding; inhibition, % at 10 µM; hit rate 0.073% among 190,000
Bcl-XL Bim block: human Bim-Bcl-XL interaction inhibition. Q07817. inhibition, % at 10 µM. hit rate 0.04% among 190,000. Bim peptide-Bcl-XL binding, bead flow cytometry, fluorescence
Bfl-1 Bim block: human Bim-Bfl-1 interaction inhibition; Q16548; Bead-based flow cytometry, Bim-Bfl-1 binding inhibition; inhibition, % at 10 µM; hit rate 0.12% among 190,000; AID 1008
Target sequence (Q16548 whole entry, looked up): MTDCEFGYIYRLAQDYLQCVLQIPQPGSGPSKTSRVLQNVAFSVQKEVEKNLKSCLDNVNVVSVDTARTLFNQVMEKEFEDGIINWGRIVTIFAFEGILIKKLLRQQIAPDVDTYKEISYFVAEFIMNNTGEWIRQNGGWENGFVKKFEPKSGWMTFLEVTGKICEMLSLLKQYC
Numbers stand for hits; n = inactive; x = no result given. Shown are actives, neighbours in structure and some others; about 0.19% of the full set was active somewhere. Cut-off read from the data, not from the text of the source, unless noted: active = inhibition above about 40%.

SMILES	Bcl-2 Bim block	Bcl-W Bim block	Bcl-B Bim block	Bcl-XL Bim block	Bfl-1 Bim block
O=C(COc1ncnc2ccc(Br)cc12)Nc1ccc(N2CCOCC2)cc1	n	n	n	n	n
CCOC(=O)N1CCN(c2c(NCCc3ccccc3)c(=O)c2=O)CC1	n	n	n	n	n
Cc1cc[n+]2cc(-c3cccc([N+](=O)[O-])c3)c(-c3cccc([N+](=O)[O-])c3)cc2c1	n	n	43	n	n
CCN(CC)S(=O)(=O)c1ccc(C(=O)OCC(=O)NCCN2C(=O)CSC2=O)cc1	n	n	n	n	n
Cc1noc(C)c1COc1ccc(C(=O)Nc2cccnc2)cc1	n	n	43	n	n
N#Cc1ccccc1Cn1cc(/C=C/[N+](=O)[O-])c2ccccc21	n	n	n	n	n
Cc1ccc(NC(=O)CSc2nc3ccccc3c(=O)n2CCCN2CCCCC2)cc1Cl	62	n	71	n	n
CC1(C(=O)N(CC(=O)NC2CCCC2)Cc2ccco2)CC(=O)N=C2C=CC=CN21 (centres undefined)	88	n	x	n	x
Cc1ccc(S(=O)(=O)N(C)c2ccc3sc(C)nc3c2)cc1	n	n	n	n	n
O=[N+]([O-])c1ccc(N/N=C/c2ccc(O)c(O)c2O)c(S(=O)(=O)N2CCOCC2)c1	n	40	n	n	63
CCN1/C(=C/c2ccc3cc(C)ccc3[n+]2C)Sc2ccc3sccc3c21	54	n	n	n	46
CCOc1ncccc1C(=O)OC(C)C(=O)Nc1ccc(CC)cc1 (centres undefined)	50	n	55	n	n
COC(=O)Cc1ccc(NC(=S)N2CCN(c3cccc(O)c3)CC2)cc1	n	n	50	n	n
Cc1ccc(NC(=O)c2cccc(OCc3c(C)noc3C)c2)cc1	n	n	n	n	n
O=[N+]([O-])c1c(NCCO)cc(N2CCC3(CC2)OCCO3)c2nonc12	n	n	n	n	n
CN=C(NC1CCCCC1)c1ccc(Cl)cc1	n	n	n	n	49
COc1ccc(OC)c(NC(=O)CCCN2C(=S)NC(C)(C)CC2C)c1 (centres undefined)	43	42	54	49	50
Brc1ccc2ncnc(Nc3ccc(N4CCOCC4)cc3)c2c1	n	n	48	n	n
CCOc1ccc(CNc2ccc(CNc3ncn[nH]3)cc2)cc1	n	n	n	n	n
O=C(C[n+]1ccccc1)N/N=C/c1cccs1	n	n	n	n	n
Cc1cccc(-c2cnn(-c3cccc([N+](=O)[O-])c3)c2N)c1	n	n	n	n	n
O=C(NC1=NCCS1)NC12CC3CC(CC(C3)C1)C2	84	n	84	n	60
CC1=CN2C(=NC(=O)CC2(C)C(=O)N(CC(=O)NC2CCCC2)c2ccccc2C)C=C1 (centres undefined)	n	n	n	n	n
CC(C)(C)OC(=O)CC[C@@H](C(=O)N1CCN(C(=O)OC(C)(C)C)CC1)n1cc(C(Cc2ccc(O)cc2)NC(=O)OC(C)(C)C)nn1 (some centres undefined)	n	n	n	n	n
COc1ccc(C)cc1NC(=O)CCCN1C(=S)NC(C)(C)CC1C (centres undefined)	n	n	n	n	n
SMILES	Bcl-2 Bim block	Bcl-W Bim block	Bcl-B Bim block	Bcl-XL Bim block	Bfl-1 Bim block
COC(=O)Cc1cc(=O)[nH]c(/N=C(\N)Nc2ccc(C(C)C)cc2)n1	n	n	n	n	n
CCNC(=O)N1c2ccc(OCC)cc2C(C)=CC1(C)C	n	n	n	n	40
CCOc1ccc(CNc2ccc(N3CCCC3)cc2)cc1	n	n	n	n	42
COc1cc(CNc2ccc(N3CCCC3)cc2)cc(Cl)c1OC	n	n	n	n	48
O=C(NCCC1=CCCCC1)Nc1ccc2nsnc2c1	n	n	n	n	n
CCOC(=O)N1CCN(c2cc(NCCC(=O)O)c3c4c(onc24)-c2ccccc2C3=O)CC1	n	n	n	40	43
COc1cc(/C=C/C(=O)OCC(=O)NC(=O)NC(C)C)cc(S(=O)(=O)N2CCc3ccccc32)c1OC	n	n	n	n	n
O=C1CCCS(=O)(=O)c2ccccc21	n	n	n	n	n
CCOc1cc(CNc2ccc(N3CCCC3)cc2)cc(Cl)c1OC	n	n	n	n	n
O=C(C[n+]1ccc(-c2nnc3n2CCC3)cc1)c1ccc(Cl)c(Cl)c1	n	n	43	n	n
CCn1c(C)c(/C=N/Nc2nc3ccccc3s2)c2ccccc21	87	n	x	n	x
O=C(O)CCCNc1cc(N2CCC3(CC2)OCCO3)c2noc3c2c1C(=O)c1ccccc1-3	n	n	n	n	42
O=[N+]([O-])c1ccc(N/N=C/c2cccc(O)c2O)c(S(=O)(=O)N2CCOCC2)c1	n	n	n	n	n
